# From PubChem BioAssay
# Several values for one entry are separate records, joined by “and”; a condition that tells them apart may be missing. Equal entries are not always repeated. Activity calls are given as the source filed them.
# Assays:
# [1] = target: Albumin (Bos taurus) (UniProt P02769); assay: bovine serum albumin binders on microarray, profiling panel, artefact control for SMM control protein annotation, biochemical, small-molecule microarray, Alexa647 label, 635/667 nm fluorescence (AID 1118); settings: BSA-A647 binding, fluorescence 635 nm, higher = more signal;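 also: score merges 667 nm emission intensity and signal-to-noise per printed compound spot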
# [2] = small-molecule microarray binders of probe aXIP, primary screen, biochemical, NeuroSMM set, 635/667 nm fluorescence (AID 1119); settings: higher = more signal, called active from +8 up or from −8 down;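 also: probe is the protein aXip251-270 applied at 1 µg/mL to compound-printed slides; binding of probe to printed compounds measured as 667 nm fluorescence plus signal to noise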
# [3] = small-molecule binders of probe aNOTCH3, primary screen, biochemical, small-molecule microarray, 635/667 nm fluorescence (AID 1120); settings: higher = more signal;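 also: probe is a biotin-tagged antibody raised against NOTCH3 rather than NOTCH3 protein; score merges spot fluorescence near 667 nm with spot signal to noise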
# [4] = small-molecule binders of probe aNOTCH2, primary screen, biochemical, small-molecule microarray, 635/667 nm fluorescence (AID 1121); settings: higher = more signal;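 also: score merges feature fluorescence read at 667 nm with its signal to noise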
# [5] = target: Carbonic anhydrase 2 (Homo sapiens) (UniProt P00918); assay: CAII small-molecule binders, profiling panel, biochemical, small-molecule microarray, Alexa647-labelled CAII (AID 1122); settings: CAII-A647 binding fluorescence, higher = more signal
# [6] = COS7 lysate on small-molecule microarray, probe aHis, 635 nm (AID 1123); settings: COS7 cell lysate, fluorescence, higher = more signal;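 also: z-score combines 667nm fluorescence intensity with signal-to-noise per printed compound spot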
# [7] = compound binding in COS7 lysate, probe aLAP1, primary screen, cell lysate, small-molecule microarray (AID 1124); settings: probe aLAP1, fluorescence, higher = more signal;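 also: lysate comes from COS7 cells expressing LAP1 and is applied at 0.3 µg/mL; score merges spot fluorescence near 667 nm with signal-to-noise over triplicate slides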
# [8] = test system: Sam68 (KHDRBS1); assay: Sam68 small-molecule binders, primary screen, biochemical, small-molecule microarray, 635 nm fluorescence (AID 1125); settings: small-molecule microarray binding, higher = more signal;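 also: score merges 667 nm channel intensity with signal to noise over triplicate slides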
# [9] = test system: Chordin-like protein 2 (CHRDL2); assay: CHRDL2 small-molecule binders, primary screen, biochemical, small-molecule microarray, 635 nm fluorescence (AID 1126); settings: small-molecule microarray binding, fluorescence 635 nm; higher = more signal;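 also: printed compound slides probed with Chrdl2 protein at 4 µg/mL for 1 h at 4 C; score merges 667 nm emission intensity with signal to noise over three replicate slides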
# [10] = target: Concanavalin-A (Canavalia ensiformis) (UniProt P02866); assay: ConA small-molecule binders, primary screen, artefact control for SMM control protein annotation, biochemical, small-molecule microarray, Alexa647 label, 635 nm (AID 1127); settings: ConA-A647 binding fluorescence, higher = more signal;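 also: z combines 667 nm emission intensity with signal-to-noise across three replicate slides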
# Concanavalin-A (Canavalia ensiformis), sequence (P02866 whole entry, looked up): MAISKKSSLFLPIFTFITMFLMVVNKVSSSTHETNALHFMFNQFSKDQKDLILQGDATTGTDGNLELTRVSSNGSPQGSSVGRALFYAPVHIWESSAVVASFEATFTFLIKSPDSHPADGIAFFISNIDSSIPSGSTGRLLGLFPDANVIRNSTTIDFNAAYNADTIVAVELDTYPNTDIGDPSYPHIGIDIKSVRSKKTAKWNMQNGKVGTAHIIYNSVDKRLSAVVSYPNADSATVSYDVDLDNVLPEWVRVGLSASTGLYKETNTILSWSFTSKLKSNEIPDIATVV
# Albumin (Bos taurus), sequence (P02769 whole entry, looked up): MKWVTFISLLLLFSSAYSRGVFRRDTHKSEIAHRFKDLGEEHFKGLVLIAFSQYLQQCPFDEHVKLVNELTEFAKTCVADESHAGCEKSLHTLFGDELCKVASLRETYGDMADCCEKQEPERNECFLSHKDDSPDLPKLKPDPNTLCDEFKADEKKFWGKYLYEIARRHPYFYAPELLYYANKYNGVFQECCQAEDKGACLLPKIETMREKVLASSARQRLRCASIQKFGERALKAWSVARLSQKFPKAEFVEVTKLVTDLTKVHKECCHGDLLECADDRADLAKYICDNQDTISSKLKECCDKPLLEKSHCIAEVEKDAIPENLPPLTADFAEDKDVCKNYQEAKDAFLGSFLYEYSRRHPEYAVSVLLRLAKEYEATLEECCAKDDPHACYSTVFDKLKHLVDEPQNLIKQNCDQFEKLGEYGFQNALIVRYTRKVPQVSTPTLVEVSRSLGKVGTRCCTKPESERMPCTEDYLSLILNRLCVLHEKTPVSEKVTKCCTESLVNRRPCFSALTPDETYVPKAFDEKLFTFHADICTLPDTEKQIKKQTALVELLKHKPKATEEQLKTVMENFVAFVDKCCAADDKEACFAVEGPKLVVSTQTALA
Structure (SMILES),composite z-score [1],composite Z-score [2],composite z-score [3],composite z-score [4],composite z-score [5],composite z-score [6],composite z-score [7],composite z-score [8],composite z-score [9],composite z-score [10]
C[N+](C)(C)CCCCNC(=O)[C@@H]1C[C@@H]2C(=O)N[C@@H](CCCC[N+](C)(C)C)C(=O)N2[C@@H]1c1cccc(OCCO)c1,-0.916 and -0.121,0.104 (inactive) and 2 (inactive),0.197 and 0.129,-0.0066 and -0.0861,0.389 and 0.799,1.19 and 2.25,0.0458 and 1.65,1.31 and 0.767,1.56 and 1.47,1.13 and 0.657
CCOC(=O)CCN1C(=O)[C@H]2[C@H]3[C@H](O)[C@H](O)CC(=NNC(=O)OCC)[C@@H]3CC[C@H]2C1=O,0.357,-0.436 (inactive),0.229,-0.0131,-0.249,0.043,0.127,0.739,-0.0855,0.0804
C=CCN(C(=O)C1N(c2c(Cl)cccc2CO)C(=O)C2C(C(=O)O)C3C=CC21O3)c1ccc(OC)cc1 (stereo not given),0.14 and -0.586,-0.172 (inactive) and -0.621 (inactive),-0.786 and -0.515,-0.46 and -0.162,0.376 and -0.184,0.016 and -0.849,0.137 and -0.803,-0.608 and -1.33,-0.702 and -2.38,-0.494 and -1.23
CO[C@H]1COC(=O)CC=C[C@H](C)[C@H](OC)COC(=O)[C@@H](C)COC(=O)CC=C[C@@H]1C,-0.774 and -0.721,0.606 (inactive) and -0.054 (inactive),-0.0984 and -0.0932,-0.153 and -0.14,-0.173 and -0.455,-0.315 and -0.798,-0.497 and -0.561,0.467 and 0.0015,1.16 and 0.85,-0.413 and -1.52
C=CCN(C(=O)C(c1cccs1)N(CCOCCO)C(=O)/C=C\C(=O)O)C(C)(C)C (stereo not given),-0.503 and -0.823,-0.48 (inactive) and -0.0662 (inactive),-0.387 and -0.349,-0.148 and -0.126,0.847 and 0.9,-0.851 and 0.606,-0.957 and 0.0378,-1.33 and -0.246,-2.31 and -1.58,-1.4 and -1.67
C=CCN(Cc1ccccc1)C(=O)C1N(CCOCCO)C(=O)C2C(C(=O)O)C3C=CC21O3 (stereo not given),-1.03 and 0.202,-0.124 (inactive) and 0.217 (inactive),-0.611 and -0.41,-0.0984 and -0.183,0.903 and 0.881,1.33 and -1.28,1.24 and -0.375,-0.604 and -0.238,-3.42 and -2.87,-1.05 and -0.374
C=CCN(C(=O)C1N(C(C)(C)CO)C(=O)C2C(C(=O)O)C3C=CC21O3)C(C)(C)C (stereo not given),-0.768 and -1.3,-0.057 (inactive) and -0.12 (inactive),-0.664 and -0.47,-0.154 and -0.208,0.856 and 0.799,-1.2 and 0.643,-0.393 and 1.52,-0.967 and -0.65,-3.3 and -1.67,-0.855 and -1.83
C=CCN(C(=O)C1N(c2ccc(CCO)cc2)C(=O)C2C(C(=O)O)C3C=CC21O3)c1ccc(OC)cc1 (stereo not given),-0.326 and -0.0621,-0.177 (inactive) and -0.773 (inactive),-0.285 and -0.585,-0.14 and -0.0932,0.93 and 0.471,-0.188 and -0.412,-0.0393 and -0.133,0.0118 and -1.55,-0.726 and -2.53,0.287 and -1.64
CO[C@@H]1C=CCC(=O)N2CCC[C@H]2C(=O)OC[C@H](C)C(=O)OC[C@H]1C,0.987,0.392 (inactive),-0.0077,0.012,0.403,-0.555,-0.795,0.216,1.01,-0.607
C=CCN(Cc1ccccc1)C(=O)C(c1cccs1)N(C(=O)/C=C\C(=O)O)c1ccc(CCO)cc1 (stereo not given),-0.047 and 0.278,-0.18 (inactive) and -0.296 (inactive),-0.532 and -0.475,-0.213 and -0.2,0.824 and 0.335,-0.577 and -0.107,-0.0165 and -0.602,-0.581 and -1.13,-2.94 and -1.92,-0.772 and -0.564
C=C[C@@H](C)[C@@H](O)c1ccc(OCCO)cc1,-0.342 and 0.259,0.142 (inactive) and -0.0636 (inactive),-0.701 and -0.608,-0.153 and -0.199,0.8 and 0.731,-0.217 and -0.451,-0.262 and -0.524,-0.97 and -0.832,-3.22 and -2.09,-1.86 and -0.87
COC(=O)[C@@]1(Cc2ccccc2)[C@H]2c3cc(C(=O)N(C)C)n(C[C@H](O)CO)c3C[C@H]2CN1C(=O)c1ccccc1,0.4 and 1.14,-0.506 (inactive) and -0.574 (inactive),0.0208 and 0.52,0.0538 and 0.261,0.897 and 0.841,3.13 and 1.27,0.562 and 0.966,-0.278 and -0.421,-0.138 and -0.519,-0.148 and -0.0788
Cc1ccc(S(=O)(=O)OC[C@@H]2CN3[C@@H](CC[C@@H](C)[C@@H]3c3ccc(Br)cc3)C(=O)O2)cc1,0.278 and 0.51,-0.19 (inactive) and 0.177 (inactive),0.062 and 0.0051,-0.124 and -0.0326,0.11 and 0.427,-0.0886 and 0.315,-0.162 and 0.565,0.418 and 0.99,0.251 and 0.327,0.446 and 0.54
C=CCN(C(=O)C(c1cccs1)N(CCOCCO)C(=O)/C=C\C(=O)O)c1ccc(OC)cc1 (stereo not given),-0.625 and -1.25,0.347 (inactive) and -0.659 (inactive),-0.212 and -0.312,-0.14 and -0.126,-0.655 and -0.65,-0.718 and -1.36,0.164 and -0.531,-1.75 and -1.35,-0.166 and -3.29,-0.337 and -2.28
COC(=O)C1=C(C)N(Cc2ccccc2)C2=C3C(=O)N(c4ccccc4)C(=O)[C@@H]3[C@@](O)(C(=O)OC)C(=O)N2[C@@H]1c1ccccc1,0.361 and 0.207,0.0519 (inactive) and 0.0894 (inactive),0.236 and 0.116,-0.0767 and -0.101,0.46 and 0.7,0.241 and 0.608,0.171 and 0.983,0.462 and 1.13,0.513 and 0.402,-0.196 and 0.475
C=CCN(CCCCC)C(=O)C1N(CCOCCO)C(=O)C2C(C(=O)O)C3C=CC21O3 (stereo not given),0.92 and -1.47,2.54 (inactive) and -0.487 (inactive),-0.496 and -0.461,-0.195 and -0.189,0.853 and 0.794,-0.568 and 0.294,-0.615 and 1.6,-3.26 and -1,-2.12 and -3.36,-1.88 and -1.67
